Test results as given in the supplement of paper PMC8728848.
Shown is part of a subset that was picked to be rich in the strongest signals.

B1: GH98CBM (Clostridium perfringens) (protein)
chain: EVYALEESRDVYLSDLDWLNATHGDDTKSKIVQKNHPFTPGNNNQSTKISLKMEDGSISEFEKGLGTIAGSPSTITYDISGAGVTKFFSYLGIDRSANPINEQYAKVDKIEVVVDGKVIYSTINQFPNGLTYETPAIKVDLNIPENAKRLQLKSYAGEKTWGDEVVYADAKFTAKGDFVN
B2: FaeGac (Escherichia coli) (protein)
chain: WMTGDFNGSVDIGGSITADDYRQKWEWKVGTGLNGFGNVLNDLTNGGTKLTITVTGNKPILLGRTKEAFATPVTGGVDGIPHIAFTDYEGASVVLRKPDGETNKNGLAYFVLPMKNAGGTKVGSVKVNASYAGVLGRGGVTSADGELLSLFADGLSSIFYGGLPRGSELSAGSAAAARTKLFGSLSRDDILGQIQRVNANVTSLVDVAGSYRENMEYTDGNVVSAAYALGIANGQTIEATFNQAVTTSTQWSAPLNVAITYY

Key:
Test in all cases: glycan array binding signal (z-score within array); higher = stronger binding
Details in all cases: glycan notation: IUPAC condensed, linker removed
[1] = molecular target: Fuc(a1-2)[Gal(a1-3)]Gal(b1-4)Glc
Outline: (§1)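 Negative Z-scores can be read as non-binding. The Z-score is calculated within each array and then averaged across arrays of one protein sequence at different concentrations or buffers and across linkers. Arrays, 3228 in all, were curated from the Consortium for Functional Glycomics database and kept only where the protein sequence was available.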

[2] = molecular target: Fuc(a1-2)[GalNAc(a1-3)]Gal
Outline: as §1

[3] = molecular target: Fuc(a1-2)[GalNAc(a1-3)]Gal(b1-4)Glc
Outline: as §1

[4] = molecular target: Fuc(a1-2)[GalNAc(a1-3)]Gal(b1-4)GlcNAc
Outline: as §1

[5] = molecular target: Fuc(a1-2)[GalNAc(a1-3)]Gal(b1-4)[Fuc(a1-3)]GlcNAc
Outline: as §1

[6] = molecular target: Fuc(a1-2)[GalNAc(a1-4)]Gal(b1-4)GlcNAc
Outline: as §1

[7] = molecular target: Fuc(a1-3)[Gal(b1-4)]GlcNAc(b1-2)Man(a1-3)[Fuc(a1-3)[Gal(b1-4)]GlcNAc(b1-2)Man(a1-6)]Man(b1-4)GlcNAc(b1-4)GlcNAc
Outline: as §1

[8] = molecular target: Fuc(a1-3)[Gal(b1-4)]GlcNAc(b1-4)Gal(b1-4)[Fuc(a1-3)]GlcNAc(b1-4)Gal(b1-4)[Fuc(a1-3)]GlcNAc
Outline: as §1

Fuc(b1-3)GlcNAc = molecular target: Fuc(b1-3)GlcNAc
Outline: as §1

GlcA(b1-3)Gal = molecular target: GlcA(b1-3)Gal
Outline: as §1

GlcNAc(b1-6)GalNAc = molecular target: GlcNAc(b1-6)GalNAc
Outline: as §1

GlcNAc3Prop(b1-4)GlcNAc = molecular target: GlcNAc3Prop(b1-4)GlcNAc
Outline: as §1

Man(b1-4)GlcNAc = molecular target: Man(b1-4)GlcNAc
Outline: as §1

[9] = molecular target: Neu5Ac(a2-3)Gal(b1-4)[Fuc(a1-3)]GlcNAc(b1-3)Gal(b1-4)[Fuc(a1-3)]GlcNAc(b1-3)Gal(b1-4)[Fuc(a1-3)]GlcNAc
Outline: as §1

[10] = molecular target: Neu5Ac(a2-8)Neu5Ac(a2-8)Neu5Ac
Outline: as §1

Neu5Gc(a2-3)Gal(b1-4)Glc = molecular target: Neu5Gc(a2-3)Gal(b1-4)Glc
Outline: as §1

[11] = molecular target: Fuc(a1-3)[Gal(b1-4)]GlcNAc
Outline: as §1

Gal(a1-3)Gal(b1-3)GlcNAc = molecular target: Gal(a1-3)Gal(b1-3)GlcNAc
Outline: as §1

[12] = molecular target: Gal(b1-4)GlcNAc(b1-3)Gal(b1-4)GlcNAc
Outline: as §1

Gal3S6S(b1-4)GlcNAc6S = molecular target: Gal3S6S(b1-4)GlcNAc6S
Outline: as §1

Glc(a1-4)Glc = molecular target: Glc(a1-4)Glc
Outline: as §1

Glc(a1-6)Glc(a1-6)Glc = molecular target: Glc(a1-6)Glc(a1-6)Glc
Outline: as §1

Glc(b1-4)Glc = molecular target: Glc(b1-4)Glc
Outline: as §1

[13] = molecular target: GlcNAc(a1-3)Gal(b1-4)GlcNAc
Outline: as §1

[14] = molecular target: Man(a1-2)Man(a1-2)Man(a1-6)[Man(a1-3)]Man
Outline: as §1

[15] = molecular target: Man(a1-2)Man(a1-3)[Man(a1-6)]Man(a1-6)[Man(a1-2)Man(a1-3)]Man(b1-4)GlcNAc(b1-4)GlcNAc
Outline: as §1

[16] = molecular target: Neu5Ac(a2-3)Gal(b1-3)[Fuc(a1-4)]GlcNAc
Outline: as §1

Neu5Ac(a2-3)Gal(b1-4)Glc = molecular target: Neu5Ac(a2-3)Gal(b1-4)Glc
Outline: as §1

[17] = molecular target: Neu5Ac(a2-3)[GalNAc(b1-4)]Gal(b1-4)GlcNAc
Outline: as §1

[18] = molecular target: Neu5Gc(a2-3)Gal(b1-3)GlcNAc
Outline: as §1

| Binder | glycan array binding signal (z-score) [1] | glycan array binding signal (z-score) [2] | glycan array binding signal (z-score) [3] | glycan array binding signal (z-score) [4] | glycan array binding signal (z-score) [5] | glycan array binding signal (z-score) [6] | glycan array binding signal (z-score) [7] | glycan array binding signal (z-score) [8] | glycan array binding signal (z-score) (Fuc(b1-3)GlcNAc) | glycan array binding signal (z-score) (GlcA(b1-3)Gal) | glycan array binding signal (z-score) (GlcNAc(b1-6)GalNAc) | glycan array binding signal (z-score) (GlcNAc3Prop(b1-4)GlcNAc) | glycan array binding signal (z-score) (Man(b1-4)GlcNAc) | glycan array binding signal (z-score) [9] | glycan array binding signal (z-score) [10] | glycan array binding signal (z-score) (Neu5Gc(a2-3)Gal(b1-4)Glc) | glycan array binding signal (z-score) [11] | glycan array binding signal (z-score) (Gal(a1-3)Gal(b1-3)GlcNAc) | glycan array binding signal (z-score) [12] | glycan array binding signal (z-score) (Gal3S6S(b1-4)GlcNAc6S) | glycan array binding signal (z-score) (Glc(a1-4)Glc) | glycan array binding signal (z-score) (Glc(a1-6)Glc(a1-6)Glc) | glycan array binding signal (z-score) (Glc(b1-4)Glc) | glycan array binding signal (z-score) [13] | glycan array binding signal (z-score) [14] | glycan array binding signal (z-score) [15] | glycan array binding signal (z-score) [16] | glycan array binding signal (z-score) (Neu5Ac(a2-3)Gal(b1-4)Glc) | glycan array binding signal (z-score) [17] | glycan array binding signal (z-score) [18] |
| --- | --- | --- | --- | --- | --- | --- | --- | --- | --- | --- | --- | --- | --- | --- | --- | --- | --- | --- | --- | --- | --- | --- | --- | --- | --- | --- | --- | --- | --- | --- |
| B1 | 2.19 | 4.81 | 6.66 | 8.52 | 5.47 | -0.209 | 0.041 | -0.235 | 0.118 | -0.196 | -0.22 | -0.189 | -0.183 | -0.233 | -0.247 | -0.107 | – | – | – | – | – | – | – | – | – | – | – | – | – | – |
| B2 | – | – | – | – | – | – | – | – | – | -0.705 | – | – | – | – | – | – | -0.598 | -0.126 | -0.084 | 1.17 | 5.96 | 6.71 | 4.43 | 0.229 | 3.1 | 0.527 | 0.445 | -0.81 | -0.863 | -0.826 |
